Rab9 promoter act: qHTS Assay for Rab9 Promoter Activators. Huh7 Rab9 promoter-luciferase reporter, luminescence, 24 h. Potency, µM (highest dose often 9.22 µM), inactives show at the top dose activation, negative = inhibition, hits mostly activators. 320,000 tested, 2.8% active; also: % of control where 0% means no effect; nearly all actives have a fitted effect of over 60% in size
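Huh7 reporter line, Rab9 promoter upstream of luciferase. Compound exposure 24 h at 37 °C in reduced-serum medium with 10% FBS. Read-out: luminescence.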
ELG1 genotoxic: qHTS screen for small molecules that induce genotoxicity in human embryonic kidney (HEK293T) cells expressing luciferase-tagged ELG1. Potency, µM (highest dose often 46 µM), inactives show at the highest dose activity change, positive = activation, usual class: activators. 330,000 tested, 1.3% active. HEK293T ELG1-luciferase reporter, luminescence, 16 h; also: % of control where 0% means no effect; nearly all actives have a fitted effect of over 60% in size
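16 hr compound incubation (37 °C, 5% CO2) of HEK293T cells carrying luciferase-tagged ELG1; luciferase then measured by ONE-Glo luminescence after 30 min at RT.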
KinaseGlo FLuc: Counterscreen for Luciferase (Kinase-Glo TM) Inhibition | Luciferin 4-monooxygenase (Photuris pensylvanica), Q27757 | Kinase-Glo luciferase, ATP luminescence, 8 min | Potency, µM (doses to about 38.3 µM), for inactives: at the top dose activity change, negative = inhibition, usual class: inhibitors | 200,000 tested, 0.28% active; also: % is scaled to controls: 0 for no effect and ±100 for the full control effect; nearly all actives have a fitted effect of over 60% in size
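Recombinant Kinase-Glo luciferase, 10 uM ATP (linear range), luciferin; imidazole pH 7.2 / KCl / MgCl2 / Tween / BSA buffer; 8 min RT; luminescence.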
SMN2 splice enh: qHTS Assay for Enhancers of SMN2 Splice Variant Expression. HEK293 SMN2-luciferase splicing reporter, luminescence, 30-36 h. Potency, µM (top dose mostly 46.1 µM), inactives show at the highest dose activity change, positive = activation, hits mostly activators. 210,000 tested, 2.8% active. AID 1458, 2008; also: % of control where 0% means no effect; nearly all actives have a fitted effect of over 55% in size
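qHTS luciferase splicing reporter: luminescence rises when SMN2 exon 7 is included in transfected HEK293 cells. Compound exposure lasted 30-36 h at 37C, with 4.5 mM final sodium butyrate as control, followed by a ONE-Glo read.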
NPC1 prom act: qHTS Assay for NPC1 Promoter Activators; Huh7 NPC1 promoter luciferase reporter, 24 h; 320,000 tested, 2.4% active; Potency, µM (highest dose often 9.22 µM), inactives show at the highest dose activation, usual class: activators; also: % of control where 0% means no effect; nearly all actives have a fitted effect of over 60% in size
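Huh7 reporter cells (NPC1 promoter driving luciferase) are dosed with compound for 24 h at 37 °C, 5% CO2; luciferase detection reagent is then added and luminescence measured after 10 min at ambient temperature.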
FLuc modulator: qHTS profiling assay for firefly luciferase inhibitor/activator using purifed enzyme and Km concentrations of substrates (counterscreen for miR-21 project); Luciferin 4-monooxygenase (Photinus pyralis), P08659; purified FLuc, Km substrates, luminescence inhibition; Potency, µM (titrated, usually from 57.5 µM), for inactives: top-dose activity change, negative = inhibition, usual class: inhibitors; 360,000 tested, 6.9% active; AID 588342, 2011;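 also: plate controls were vehicle for no effect and reference inhibitor for full effect; nearly all actives have a fitted effect of over 55% in size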
Target sequence (P08659 whole entry, looked up): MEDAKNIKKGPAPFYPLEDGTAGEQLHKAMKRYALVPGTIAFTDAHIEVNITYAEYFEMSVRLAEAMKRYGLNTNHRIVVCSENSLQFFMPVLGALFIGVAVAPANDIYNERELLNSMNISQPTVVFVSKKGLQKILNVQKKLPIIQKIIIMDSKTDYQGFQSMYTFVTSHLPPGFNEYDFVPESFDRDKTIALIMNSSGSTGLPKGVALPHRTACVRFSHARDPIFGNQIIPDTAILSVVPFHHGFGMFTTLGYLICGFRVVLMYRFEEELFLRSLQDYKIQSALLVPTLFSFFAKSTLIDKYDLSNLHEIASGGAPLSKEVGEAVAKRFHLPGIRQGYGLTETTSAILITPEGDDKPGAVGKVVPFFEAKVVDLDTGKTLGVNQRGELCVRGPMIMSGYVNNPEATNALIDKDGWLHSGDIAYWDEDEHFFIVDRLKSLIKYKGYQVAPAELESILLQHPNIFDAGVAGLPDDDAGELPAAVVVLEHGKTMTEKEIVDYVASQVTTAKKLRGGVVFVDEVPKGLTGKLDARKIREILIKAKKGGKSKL
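Biochemical qHTS of compounds, final roughly 60 µM downward over six points, against 10 nM purified firefly luciferase using Km concentrations of substrates (10 uM D-luciferin, 10 uM ATP) in Tris acetate pH 7.5 buffer; luminescence output.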
An asterisk follows results filed as active; ? = inconclusive; . = no result shown; [ ] = another dose, or the depositor's remark. Rows were chosen to be rich in hits. Some 7.5% of all compounds tested hit in one or more screens of this group. Calls follow the shape of the dose curve; as a rule, active = well fitted curve in the direction sought with a large enough effect; inconclusive = small, poorly fitted or top-dose-only effect, or another doubt; inactive = no such curve, though single readings can be large; an effect the other way counts as inactive or inconclusive. Potency is read from the fitted curve at half-maximal effect.

SMILES	Rab9 promoter act	ELG1 genotoxic	KinaseGlo FLuc	SMN2 splice enh	NPC1 prom act	FLuc modulator
COc1ccc2sc(N(Cc3cccnc3)C(=O)c3cccs3)nc2c1	.	.	.	.	.	-15%
CC(=O)Nc1cccc(NC(=O)c2cccc3cccnc23)c1	23%	-4%	.	.	-1%	13µM*
Oc1oc(-c2cccc3ccccc23)nc1/C=N/c1nccs1	0%	4%	4%	3%	-6%	3%
N#Cc1nc(-c2ccccc2)oc1N1CCCCC1	-1%	7%	10%	-18%	13%	-19%
CCC(C)NC(=O)CSc1nnc(-c2ccc(Cl)cc2)n1N (stereo unspecified)	-5%	-3%	2%	-8%	-6%	-2%
COCCNc1nc(C)nc2c1nc(-c1ccccc1)n2C1CCN(Cc2ccccc2)C1 (stereo unspecified)	.	.	3%	-9%	.	.
COc1ccccc1NCC(=O)c1ccc(C)c(C)c1	-1%	0%	.	.	2%	17µM*
Cc1cccc(OCC(=O)Nc2c(C(=O)N3CCN(c4ccccc4F)CC3)oc3ccccc23)c1	.	.	.	.	.	-18%
CC1CCCN(c2ncnc3c2nnn3C)C1 (stereo unspecified)	.	.	.	.	.	4%
C/C(=N\NC(=O)c1cccs1)c1ccc2ccccc2c1	?	9%	.	.	?	-16%
Cc1ccc(CCNC(=O)Cn2nc(-c3ccc(C)cc3)ccc2=O)cc1	.	.	.	.	.	-11%
COc1cccc(-n2ccn(CC(=O)c3ccc(F)cc3)c(=O)c2=O)c1	.	.	.	.	.	-9%
Clc1ccc(-n2ncc3c(NCc4cccs4)ncnc32)cc1	5%	-5%	-6%	-57%	3%	4%
COc1ccccc1NC(=O)c1oc2ccccc2c1NC(=O)c1cccc(OC)c1OC	.	.	.	-2%	.	-2%
O=C(Nc1noc2ccccc12)c1ccc(F)cc1	.	.	.	?	.	2.1µM*
O=C(OCC(=O)c1c[nH]c2ccccc12)c1ccco1	8%	16µM*	-3%	1%	7%	9.5µM*
O=[N+]([O-])c1cccnc1N/N=C/c1ccccc1O	?	?	2µM*	-51%	-4%	?
Cc1ccc2c(COC(=O)c3ccccc3OC(F)F)cc(=O)oc2c1	1%	?	.	.	2%	4.8µM*
COc1ccc(/C=C2\CCC(C3CCCC3)C2=O)cc1 (stereo unspecified)	3.5µM*	?	.	.	4µM*	0.48µM*
O=C(COc1ccc(Cl)cc1[N+](=O)[O-])NC1CCCCC1	1.4µM*	?	1%	11µM*	?	11µM*
COc1cccc(/C=C2/C(=O)NN(c3ccccc3)C2=O)c1	0%	-1%	.	.	-2%	24µM*
COc1cc(NC(=O)Cn2c(=O)n(Cc3ccco3)c(=O)c3sc4ccccc4c32)cc(OC)c1	.	.	.	2%	.	-3%
O=C(O)c1ccc(Cl)c(S(=O)(=O)Nc2ccccc2C(=O)Nc2ccc(Cl)cc2)c1	16%	10%	.	.	14%	27µM*
Cc1ccc(N2CCN(/N=C/C(Cl)=C/c3ccccc3)CC2)cc1	-3%	1%	-2%	5%	3%	-4%
Cc1ccc(N2C(S)=C(C#N)C(=O)NC2c2cccs2)cc1 (stereo unspecified)	1%	-1%	0%	4.5µM*	0%	-16%
SMILES	Rab9 promoter act	ELG1 genotoxic	KinaseGlo FLuc	SMN2 splice enh	NPC1 prom act	FLuc modulator
N#C/C(=N\Nc1ccc(F)cc1)C(=N)N1CCCCCC1	0.89µM*	?	12%	4µM*	0.45µM*	2.7µM*
CCN(CC)CCCNC(=O)c1cc(-c2ccc(OC)c(OC)c2)on1	.	.	.	-9%	.	2%
O=C(CSc1ccccn1)Nc1ccc(NC(=O)CSc2ccccn2)cc1	0%	2%	-2%	-1%	-5%	-9%
COC(=O)c1ccccc1NC(=O)CCC(=O)N1CC(C)Sc2ccccc21 (stereo unspecified)	.	.	.	.	.	-4%
Cc1ccsc1/C=C1\CCC(C2CCCC2)C1=O (stereo unspecified)	3.5µM*	?	-18%	.	2.8µM*	2.1µM*
CCn1c(SCC(=O)Nc2ccc(C)cc2Br)nnc1-c1nonc1NC(C)=O	.	.	.	.	.	-9%
CCOC(=O)c1c(C)nc(-c2ccccc2)nc1N	?	18µM*	5%	.	4%	-15%[2.3 µM]
Cc1ccccc1NC(=O)C(=O)NCC1(c2ccccc2)CCCC1	.	.	.	-10%	.	2%
COc1ccc(C2=CSC3=NNC4(CCCCC4)NN23)cc1	?	9%	3%	5%	-11%	?
COc1cc(C=C2C(=O)c3ccccc3C2=O)cc(OC)c1OC	1%	?	0%	-21%	-9%	?
COc1ccc(C(=O)Nc2cccc(-c3ccc4nncn4n3)c2)cc1	-4%	-6%	1%	-5%	-3%	17µM*
Cc1ccc(OCCN2C(=O)c3ccccc3C2=O)c([N+](=O)[O-])c1	26%	7%	-4%	-25%	14%	21µM*
Cc1cccc(NC(=S)N/N=C/c2cccc(O)c2)c1C	-31%	-4%	.	.	-26%	?
OCCNCc1ccc(OCc2ccc(Cl)cc2Cl)cc1	18%	?	2%	-9%	12%	15µM*
CC(C)(C)NC(=O)Cn1cc(S(=O)(=O)Cc2ccccc2Cl)c2ccccc21	.	.	.	.	.	0%
Cc1ccc(C(=O)NN=CC(=O)c2ccccc2)c(C)c1	.	2.3µM*	.	.	.	.
Cn1c(=O)c(=O)n(C)c2cc(S(=O)(=O)Nc3ccc(Cl)c(C(F)(F)F)c3)ccc21	.	.	.	-5%	.	?
COc1cccc(OC)c1C(=O)Nc1cccc2c1CCCC2	-2%	-6%	.	.	0%	-9%
CCCOc1ccc(C2CC(=O)Nc3c2c(C)nn3-c2nncc(-c3cccc(OC)c3)n2)cc1OC (stereo unspecified)	.	.	.	.	.	-12%
CCOC(=O)CSc1nc(N)c2c3c(sc2n1)CCCC3	2%	23%	-1%	-5%	6%	9.5µM*
Cc1nnc(NC2=NCCC2)o1	-6%	1%	-7%	?	-3%	0%
Cc1ccc(N=Cc2sc(O)c3ccccc23)cc1	1.3µM*	?	-2%	4.5µM*	2µM*	1.1µM*
CCc1ccc(S(=O)(=O)Nc2cccc(-c3ccc(N4CCC(C)CC4)nn3)c2)s1	.	.	.	.	.	1.3µM*

Bioassay records as filed in PubChem BioAssay.
